Screening results (PubChem BioAssay)
Shown are actives, neighbours in structure and some others; about 8.8% of the full set was active somewhere.
HT1080 IDH1KD tx – HT-1080 IDH1 knockdown cell toxicity (counter line) | HT-1080 IDH1 knockdown viability, ATP luminescence, 48 h | Potency, µM (highest dose often 46.1 µM), for the others: at the top dose activity, negative = toxicity, usual class: cytotoxic | 360,000 tested, 2% active;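 also: potency is read from the fitted curve at half-maximal effect; 0% = DMSO wells and -100% = cell-free medium wells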
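Cytotoxicity counter-line: IDH1KD HT-1080, 48 h, CellTiter-Glo. Curves classed by r2, magnitude and activity.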
KB-V1 MDR tox – kills drug-selected multidrug resistant KB-V1 cells; KB-V1 MDR cells viability, CellTiter-Glo, 72 h; Potency, µM (top dose mostly 46.1 µM), hits mostly cytotoxic; 400,000 tested, 3.4% active; AID 1347076; also: potency is read from the fitted curve at half-maximal effect; nearly all actives have a fitted effect of over 60% in size
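Drug-selected KB-V1 cells, grown in DMEM lacking phenol red with 10% FBS, receive compound titrations; after three days at 37 degrees C, surviving cell ATP is quantified by CellTiter-Glo luminescence and responses normalized and curve-fitted.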
IL1B secr inh – inflammasome signaling inhibition, IL-1 beta readout; activity change, % at 57.5 µM; THP-1 LPS/ATP IL-1B secretion, AlphaLISA, 16 h; hits give low values; 360,000 tested, 4.7% active; in the data active = activity change below about -50%; inconclusive = mostly about -30% to -49%
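THP-1 cells pretreated 1 hr with compounds (up to 57.5 uM final), then stimulated with LPS (250 ng/mL final) plus ATP (1.25 mM final); secreted IL-1B measured by AlphaLISA after 16 hr, decreased signal indicating inhibition.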
HT1080NT lethal – kills 2HG-producing HT-1080-NT fibrosarcoma cells. AID 686970. 360,000 tested, 1.6% active. HT-1080-NT fibrosarcoma viability, CellTiter-Glo ATP luminescence, 48 h. Potency, µM (titrated, usually from 46.1 µM), for inactives: at the highest dose activity, negative = less viability, most hits filed as cytotoxic;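 also: NT is the 2HG producing partner of a matched IDH1 knockdown line; potency is read from the fitted curve at half-maximal effect; 0% = DMSO-treated cells and -100% = media-only wells without cells; nearly all actives have a fitted effect of over 55% in size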
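Compounds were tested in concentration-response format on HT-1080-NT cells for 48 hours at 37 degrees C. Cell viability came from CellTiter-Glo luminescence; curves were classified by r2, response magnitude and activity.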
KB-3-1 cytotox – kills parental KB-3-1 adenocarcinoma cells; KB-3-1 viability, CellTiter-Glo ATP luminescence, 72 h; Potency, µM (doses to about 46.1 µM), actives largely listed as cytotoxic; 400,000 tested, 1.4% active; AID 1347075; also: potency is read from the fitted curve at half-maximal effect; nearly all actives have a fitted effect of over 60% in size
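Here the drug-naive KB-3-1 line serves as comparator for MDR sub-line selectivity; cells received compound titrations, 72 h at 37 °C, then CellTiter-Glo readout.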
Starred values were filed as active, the others as inactive; i = inactive; ? = inconclusive; / = not tested or not shown; ! = not confirmed by another sample; [ ] = dose if it differs, or a comment. Unless noted, calls follow the shape of the dose curve; as a rule, active = well fitted curve in the direction sought with a large enough effect; inconclusive = small, poorly fitted or top-dose-only effect, or another doubt; inactive = no such curve, though single readings can be large; an effect the other way counts as inactive or inconclusive. Unless noted, % is scaled to controls: 0 for no effect and ±100 for the full control effect.

SMILES	HT1080 IDH1KD tx	KB-V1 MDR tox	IL1B secr inh	HT1080NT lethal	KB-3-1 cytotox
COC1=C(N)C(=O)c2nc(C)ccc2C1=O	9%	?	14	6%	4.6µM*
C/C(=N\NC(=O)c1ccc([N+](=O)[O-])c(C)c1)c1ccccc1Cl	-15%	?	-70*	-10%	i
COCc1cc(CNC(=O)C2CCC(=O)N(Cc3ccccc3F)C2)[nH]n1 (stereo not drawn)	6%	i	i	-1%	i
CC(=O)c1sc2c(c1OC(=O)c1ccccc1)c(=O)n(-c1ccccc1)c(=S)n2-c1ccccc1	?	9.2µM*	-9	?	8.2µM*
Cc1cc(N(C)Cc2ccccc2)nc2cc(O)ccc12	?	i	-56*	?	i
CCOC(=O)c1ccc(NC(=S)P(=O)(c2ccccc2)c2ccccc2)cc1	-18%	?	5	-12%	i
O=c1c2sccc2n(Cc2cccc(F)c2)c(=O)n1-c1ccc(F)cc1	?	8.2µM*	0	-2%	i
COc1ccccc1NC(=O)Nc1ccc(Cl)c(S(=O)(=O)Nc2ccccc2OC)c1	-5%	i	1	-1%	i
COc1ccc(/C=N/Nc2cc(N(C)C)nc(N(C)C)n2)cc1	-26%	?	-75*	-24%	?
CCOc1ccc(N2C=Nc3ccc(OCC)cc3C2)cc1	-9%	i	-60*	-21%	i
COc1cccc(N/C=C/c2onc(C)c2[N+](=O)[O-])c1	3%	?	24	8%	i
COc1cccc(CNC(C)C(=O)Nc2ccc3c(c2)OCCO3)c1 (stereo not drawn)	-1%	?	-61*	1%	i
O=C(CSc1nnnn1-c1ccccc1)N1CCCc2ccccc21	1%	?	-55*	-1%	i
Cc1[nH]nc(N=CC2=C(O)CC(C)(C)CC2=O)c1-c1ccccc1	1%	23µM*!	-1	5%	?
Cc1cccc(NC(=O)c2oc3ccc(S(=O)(=O)N4CCCCC4)cc3c2C)c1C	/	i	/	/	i
CCCn1c(SCC(=O)Nc2ccccc2C(=O)OC)nc2c1c(=O)n(C)c(=O)n2C	2%	5µM*	33	9%	i
COc1ccc(C)cc1NC(=O)c1c2c(nc3ccccc13)C(=O)N(C1CCCCC1)C2	/	i	/	/	i
COc1cc(C(=O)N2CCc3ccccc32)ccc1OCc1c(C)noc1C	-11%	?	22	-12%	i
CCC/C=N/NC(=O)c1cc(-c2ccccc2)nc2ccccc12	-12%	i	22	1%	i
Cc1ccc(S(=O)(=O)NC(Cc2ccccc2)C(=O)NN)cc1 (stereo not drawn)	0%	i	3	11%	i
CCC(C)NC(=O)c1ccc2c(=O)n3c(nc2c1)CCCCC3 (stereo not drawn)	/	i	/	/	i
C=CCn1c(SCc2ccccc2C#N)nnc1-c1cc(Br)ccc1O	?	3.7µM*	0	-8%	?
O=C(CSc1nnc(-c2cccc(F)c2)c(-c2cccc(F)c2)n1)NC1CCCCC1	/	i	/	/	i
O=C(Nc1cccc(Cl)c1)c1ccc2c(c1)OCCO2	-9%	i	-28	0%	i
Cc1ccc(C(=O)Nc2ncccc2C)cc1S(=O)(=O)N1CCCCC1	2%	i	4	7%	i
SMILES	HT1080 IDH1KD tx	KB-V1 MDR tox	IL1B secr inh	HT1080NT lethal	KB-3-1 cytotox
O=C1N/C(=N\N=C\c2ccccn2)SC1Cc1cccc(SC(F)F)c1 (stereo not drawn)	?	3.7µM*	6	-6%	?
O=C(CSc1c2c(nc3cc(Cl)ccc13)CCCC2)NCc1ccco1	?	?	-66*	-19%	i
CSCCC(=O)N(C)CC1CCN(CCc2cccc(C(F)(F)F)c2)CC1	3%	i	-13	4%	i
COc1ccc(/C=N/Nc2ncnc3sc4c(c23)CCCC4)cc1OC	?	?	30	?	18µM*
CCn1c(SCC(=O)Nc2ccc3c(c2)OCCO3)nnc1-c1ccccn1	12%	i	4	20%	i
COc1cc(CCC(=O)OCC(=O)Nc2cc(S(=O)(=O)N3CCOCC3)ccc2Cl)cc(OC)c1OC	0%	i	17	1%	i
CCCOc1ccc(C(=O)Nc2ccc(NC(=O)c3cccs3)cc2)cc1	12%	i	-15	1%	i
